According to PubChem BioAssay:
Activity calls are given as the source filed them. Unless noted, the rule behind the calls is not given here.

Experiments:
[1] = tested on: Wnt5a (protein binding on small-molecule microarray); assay: Wnt5a binders on small-molecule microarray, primary screen, biophysical, 635/667 nm fluorescence (AID 1142); conditions: 635 nm fluorescence, higher = more signal;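 note: fluorescence read at 667 nm with signal to noise per printed feature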
[2] = cell viability in Huh7 cells, primary screen, cytotoxicity control for HCV replication inhibitor project, CellTiter-Glo luminescence, basal, 48 h (AID 1143); conditions: Huh7 HCV replicon, higher = more signal, called active from +8 up or from −8 down;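 note: Huh7 hepatoma cells carrying a hepatitis C replication reporter with no stimulus; test concentration not given here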
[3] = P. aeruginosa biofilm formation inhibitors, primary screen, PAO1 strain, BacTiter-Glo luminescence, LB-PBS (AID 1144); conditions: 12 h, higher = more signal
[4] = CREB reporter modulators without forskolin, primary screen, cell-based, PC12, CRE-LacZ reporter, unstimulated (AID 1145); conditions: no forskolin, luminescence, 4.5 h, higher = more signal, called active from +8 up or from −8 down
[5] = CREB reporter modulators under forskolin, primary screen, cell-based, PC12, CRE-LacZ reporter, forskolin-stimulated (AID 1146); conditions: luminescence, 4.5 h, higher = more signal, called active from +8 up or from −8 down;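 note: PC12 cells with 6xCRE LacZ reporter stimulated by forskolin 10 µM; beta-galactosidase reporter signal reflecting CREB driven transcription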
[6] = target: Streptavidin (Streptomyces avidinii) (UniProt P22629); assay: streptavidin binders on small-molecule microarray, primary screen, artefact control for SMM compound annotation, biophysical, 635/667 nm fluorescence (AID 1147); conditions: streptavidin binding, higher = more signal;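 note: signal reflects streptavidin binding to arrayed compounds as a control protein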
Sequence of Streptavidin (Streptomyces avidinii) (P22629 whole entry, looked up): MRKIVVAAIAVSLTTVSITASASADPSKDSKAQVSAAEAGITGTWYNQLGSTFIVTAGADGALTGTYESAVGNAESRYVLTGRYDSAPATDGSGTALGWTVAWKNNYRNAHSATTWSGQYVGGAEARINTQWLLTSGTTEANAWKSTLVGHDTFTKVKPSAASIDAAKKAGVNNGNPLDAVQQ

[7] = small-molecule binders of probe aInhba, primary screen, biochemical, small-molecule microarray, 635/667 nm fluorescence (AID 1148); conditions: higher = more signal;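 note: score merges 667nm spot fluorescence with signal-to-noise for antibody binding to printed compounds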
[8] = target: Torsin-1A (Homo sapiens) (UniProt O14656); assay: torsin A binders from cell lysate, primary screen, small-molecule microarray, wild-type, 635/667 nm (AID 1149); conditions: COS7 hTOR1A-WT lysate, 635 nm fluorescence, higher = more signal
Sequence of Torsin-1A (Homo sapiens) (O14656 whole entry, looked up): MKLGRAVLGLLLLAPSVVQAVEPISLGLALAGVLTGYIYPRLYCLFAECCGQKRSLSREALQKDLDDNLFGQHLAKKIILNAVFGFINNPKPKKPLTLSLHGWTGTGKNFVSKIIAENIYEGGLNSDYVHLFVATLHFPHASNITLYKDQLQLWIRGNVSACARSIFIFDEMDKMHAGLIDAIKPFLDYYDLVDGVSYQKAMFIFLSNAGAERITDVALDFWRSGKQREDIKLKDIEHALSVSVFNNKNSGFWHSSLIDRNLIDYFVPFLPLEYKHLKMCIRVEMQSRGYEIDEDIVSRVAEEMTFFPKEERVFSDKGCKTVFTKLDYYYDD

[9] = target: Torsin-1A (Homo sapiens) (UniProt O14656); assay: small-molecule binders of mutant TOR1A in lysate, primary screen, cell lysate, small-molecule microarray, COS7 lysate, 635/667 nm fluorescence (AID 1150); conditions: COS7 hTOR1A mutant lysate, 635 nm fluorescence, higher = more signal;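 note: score pools 667 nm emission and signal to noise measuring lysate protein binding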
[10] = tested on: Sonic hedgehog protein (Shh); assay: small-molecule binders of Shh protein, primary screen, biochemical, small-molecule microarray, 635/667 nm fluorescence (AID 1151); conditions: small-molecule microarray binding, 635 nm fluorescence; higher = more signal;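 note: Shh protein binding to compounds spotted on small-molecule microarray slides; score combines spot fluorescence intensity with signal-to-noise across triplicate slides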

SMILES: C=C(COC)C(=O)CC[C@H](OC(C)=O)c1ccc(CO)o1
- composite z-score [1]: -0.0261
- z-score [2]: -2.28 (inactive)
- z-score [3]: -0.824 (inactive)
- z-score [4]: -0.0884 (inactive)
- z-score [5]: 0.464 (inactive)
- composite z-score [6]: -0.0888
- composite z-score [7]: -0.101
- composite z-score [8]: -0.675
- composite z-score [9]: -0.337
- composite z-score [10]: 1.55

SMILES: CCOC(=O)C[C@H]1[C@H](OC(=O)c2ccc(-c3ccccc3)cc2)[C@@H](NC(=O)c2ccc(-c3ccccc3)cc2)c2cc(OCCCO)ccc2N1C(=O)c1ccccc1
- composite z-score [1]: 0.131
- z-score [2]: -0.212 (inactive)
- z-score [3]: -0.00979 (inactive)
- z-score [4]: -0.724 (inactive)
- z-score [5]: 0.659 (inactive)
- composite z-score [6]: 0.763
- composite z-score [7]: 0.108
- composite z-score [8]: 0.134
- composite z-score [9]: 0.987
- composite z-score [10]: 0.921

SMILES: CCOC(=O)C=C1C[C@@H](c2cccc([N+](=O)[O-])c2)O[C@@H](c2cccc([N+](=O)[O-])c2)O1
- composite z-score [1]: 0.719
- z-score [2]: -3.18 (inactive)
- z-score [3]: 0.397 (inactive)
- z-score [4]: -0.527 (inactive)
- z-score [5]: -0.495 (inactive)
- composite z-score [6]: 0.865
- composite z-score [7]: 0.503
- composite z-score [8]: 0.167
- composite z-score [9]: 0.582
- composite z-score [10]: 0.147

SMILES: O=C(N1CCOCC1)[C@]1(CCS(=O)(=O)c2ccccc2)N=C(c2ccc(OCCCO)cc2)O[C@@H]1c1ccccc1
- composite z-score [1]: 0.308
- z-score [2]: -2.3 (inactive)
- z-score [3]: 0.863 (inactive)
- z-score [4]: 1.1 (inactive)
- z-score [5]: 0.711 (inactive)
- composite z-score [6]: 0.947
- composite z-score [7]: 0.212
- composite z-score [8]: 0.46
- composite z-score [9]: 0.77
- composite z-score [10]: -0.19

SMILES: C=C(/C=C\CNS(=O)(=O)c1ccc(C)cc1)[C@H](O)[C@H]1CCCN1S(=O)(=O)c1ccccc1[N+](=O)[O-]
- composite z-score [1]: 0.0313
- z-score [2]: -4.19 (inactive)
- z-score [3]: 0.227 (inactive)
- z-score [4]: 13 (active)
- z-score [5]: 0.121 (inactive)
- composite z-score [6]: -0.0435
- composite z-score [7]: -0.0986
- composite z-score [8]: 0.345
- composite z-score [9]: -0.0414
- composite z-score [10]: 0.17

SMILES: C[N+](C)(C)CCCC[C@@H]1NC(=O)[C@H]2C[C@@H](C(=O)NCCCCCN)[C@@H](c3ccc(O)cc3)N2C1=O
- composite z-score [1]: 0.801
- z-score [2]: -0.147 (inactive)
- z-score [3]: 0.69 (inactive)
- z-score [4]: 1.11 (inactive)
- z-score [5]: 0.466 (inactive)
- composite z-score [6]: 2.29
- composite z-score [7]: 0.228
- composite z-score [8]: 0.926
- composite z-score [9]: 0.6
- composite z-score [10]: 2.17

SMILES: C=CC[C@]12N=C(c3ccc(OCCCO)cc3)O[C@H]1c1ccccc1N(CCC)C2=O
- composite z-score [1]: 0.587
- z-score [2]: -3.39 (inactive)
- z-score [3]: 0.552 (inactive)
- z-score [4]: 0.866 (inactive)
- z-score [5]: -0.743 (inactive)
- composite z-score [6]: -0.256
- composite z-score [7]: 0.562
- composite z-score [8]: 0.234
- composite z-score [9]: 0.397
- composite z-score [10]: 1.61

SMILES: COC(=O)C(CC#Cc1ccc2c(c1)[C@]1(C(=O)N2)[C@H](c2ccc(OCCO)cc2)N2[C@H](c3ccccc3)[C@H](c3ccccc3)OC(=O)[C@H]2[C@@H]1C(N)=O)C(=O)OC
- composite z-score [1]: -0.0885
- z-score [2]: -2.24 (inactive)
- z-score [3]: -0.287 (inactive)
- z-score [4]: -0.0246 (inactive)
- z-score [5]: 0.0658 (inactive)
- composite z-score [6]: 1.42
- composite z-score [7]: -0.0719
- composite z-score [8]: 0.598
- composite z-score [9]: -0.127
- composite z-score [10]: -0.315

SMILES: CCN1C(=O)C2CC(=O)C3C(CN(S(=O)(=O)c4ccc(C)cc4)C3c3ccc(C)cc3)C2C1=O (stereo not given)
- composite z-score [1]: 0.235
- z-score [2]: -1.49 (inactive)
- z-score [3]: 1.03 (inactive)
- z-score [4]: -0.676 (inactive)
- z-score [5]: -0.202 (inactive)
- composite z-score [6]: 0.851
- composite z-score [7]: -0.0471
- composite z-score [8]: 0.364
- composite z-score [9]: 0.915
- composite z-score [10]: 0.184

SMILES: C=CCC(OC(C)=O)[C@@H]1[C@@H](N(Cc2ccc(-c3ccccc3)cc2)C(=O)Cc2ccc(OC)cc2)c2cc(OCCCO)ccc2N1C(=O)Cc1ccc(OC)cc1 (stereo not given in full)
- composite z-score [1]: 0.0361
- z-score [2]: -1.79 (inactive)
- z-score [3]: 1.04 (inactive)
- z-score [4]: 0.642 (inactive)
- z-score [5]: 0.482 (inactive)
- composite z-score [6]: 0.222
- composite z-score [7]: 0.169
- composite z-score [8]: 0.172
- composite z-score [9]: 0.212
- composite z-score [10]: 0.363

SMILES: CN1C(=O)C2C=CC(C(O)COCc3ccccc3)N(Nc3ccc([N+](=O)[O-])cc3[N+](=O)[O-])C2C1=O (stereo not given)
- composite z-score [1]: 0.727
- z-score [2]: 0.615 (inactive)
- z-score [3]: -0.73 (inactive)
- z-score [4]: 1.01 (inactive)
- z-score [5]: -0.252 (inactive)
- composite z-score [6]: -0.387
- composite z-score [7]: 0.0442
- composite z-score [8]: -0.306
- composite z-score [9]: 0.713
- composite z-score [10]: -0.997

SMILES: CCCCN1CC=CC23O[C@@H]4C=CCCOC(=O)C4[C@H]2C(=O)N(CCO)[C@@H]3C1=O (stereo not given in full)
- composite z-score [1]: -0.213
- z-score [2]: 0.142 (inactive)
- z-score [3]: -0.892 (inactive)
- z-score [4]: -1.45 (inactive)
- z-score [5]: -0.34 (inactive)
- composite z-score [6]: -0.434
- composite z-score [7]: -0.0405
- composite z-score [8]: -0.856
- composite z-score [9]: -0.508
- composite z-score [10]: 1.71

SMILES: COC(=O)C(CC#Cc1ccc2c(c1)[C@]1(C(=O)N2)[C@H](C(N)=O)[C@H]2C(=O)O[C@H](c3ccccc3)[C@H](c3ccccc3)N2[C@@H]1c1ccccc1OCCO)C(=O)OC
- composite z-score [1]: 0.151
- z-score [2]: -6.25 (inactive)
- z-score [3]: -0.451 (inactive)
- z-score [4]: 0.362 (inactive)
- z-score [5]: -0.955 (inactive)
- composite z-score [6]: -0.0001
- composite z-score [7]: -0.152
- composite z-score [8]: 0.544
- composite z-score [9]: 1.48
- composite z-score [10]: 1.07

SMILES: Cc1cccc([C@H]2C[C@H]3C(Br)=C[C@@]2(CO)C(=O)[C@]32CO2)c1
- composite z-score [1]: 0.253
- z-score [2]: -0.376 (inactive)
- z-score [3]: -0.53 (inactive)
- z-score [4]: -0.595 (inactive)
- z-score [5]: 3.9 (inactive)
- composite z-score [6]: -0.376
- composite z-score [7]: -0.128
- composite z-score [8]: -1.59
- composite z-score [9]: -1.08
- composite z-score [10]: 0.462

SMILES: CO[C@H]1O[C@H](CO)[C@@H](OC(=O)CCc2ccccc2)[C@@H]2OC(=O)[C@@H](Cc3ccc4ccccc4c3)C/C=C/C[C@H](Cc3ccc4ccccc4c3)C(=O)O[C@@H]12
- composite z-score [1]: 0.0032
- z-score [2]: -2.59 (inactive)
- z-score [3]: -0.302 (inactive)
- z-score [4]: -0.151 (inactive)
- z-score [5]: 0.336 (inactive)
- composite z-score [6]: -0.452
- composite z-score [7]: -0.13
- composite z-score [8]: -1.32
- composite z-score [9]: 1.06
- composite z-score [10]: -0.657

SMILES: C=CCNC(=O)[C@H]1[C@@H]2C(=O)O[C@@H](c3ccccc3)[C@@H](c3ccccc3)N2[C@@H](c2ccc(O)cc2)[C@]12C(=O)Nc1ccc(C#CCC(C(=O)OC)C(=O)OC)cc12
- composite z-score [1]: -0.223
- z-score [2]: 0.15 (inactive)
- z-score [3]: 0.278 (inactive)
- z-score [4]: -0.471 (inactive)
- z-score [5]: 0.0988 (inactive)
- composite z-score [6]: -0.419
- composite z-score [7]: -0.0762
- composite z-score [8]: 0.685
- composite z-score [9]: 0.449
- composite z-score [10]: 0.414

SMILES: O=C1c2ccccc2[C@@]2(Cc3ccccc3N(CC(F)(F)F)C2=O)[C@H](c2ccc(CO)cc2)N1Cc1ccccc1
- composite z-score [1]: 0.104
- z-score [2]: -4.1 (inactive)
- z-score [3]: -0.692 (inactive)
- z-score [4]: -0.258 (inactive)
- z-score [5]: -0.616 (inactive)
- composite z-score [6]: 0.0298
- composite z-score [7]: -0.149
- composite z-score [8]: -0.118
- composite z-score [9]: -0.175
- composite z-score [10]: 1.82

SMILES: COCCOC(=O)N1C(=O)[C@@]2(c3cc(C#CCNC(N)=O)ccc31)[C@H](c1ccc(O)cc1)N1[C@H](c3ccccc3)[C@H](c3ccccc3)OC(=O)[C@H]1[C@@H]2C(=O)N1CCc2cc(OC)c(OC)cc2C1
- composite z-score [1]: 0.0981
- z-score [2]: -0.483 (inactive)
- z-score [3]: 0.389 (inactive)
- z-score [4]: -0.0515 (inactive)
- z-score [5]: -0.379 (inactive)
- composite z-score [6]: 0.468
- composite z-score [7]: -0.0448
- composite z-score [8]: -0.0669
- composite z-score [9]: 0.148
- composite z-score [10]: 0.97

SMILES: CS(=O)(=O)CCOC(=O)C1=CC(CCCO)=CC(C2CC2)N(Cc2sc3ccccc3c2Cl)C=C1C(=O)OCCS(C)(=O)=O (stereo not given)
- composite z-score [1]: 0.296
- z-score [2]: -2.27 (inactive)
- z-score [3]: -0.15 (inactive)
- z-score [4]: 2.57 (inactive)
- z-score [5]: -0.655 (inactive)
- composite z-score [6]: 1.41
- composite z-score [7]: 0.523
- composite z-score [8]: 1.15
- composite z-score [9]: 1.48
- composite z-score [10]: 1.41

SMILES: CCCNC(=O)[C@@]1(Sc2ccc(C)cc2)CC(=O)N(Cc2cc(C(F)(F)F)cc(C(F)(F)F)c2)[C@@H]1c1ccc(CO)cc1
- composite z-score [1]: -0.139
- z-score [2]: -4.41 (inactive)
- z-score [3]: 0.503 (inactive)
- z-score [4]: -0.554 (inactive)
- z-score [5]: 0.448 (inactive)
- composite z-score [6]: -1.08
- composite z-score [7]: -0.0963
- composite z-score [8]: -0.11
- composite z-score [9]: -0.155
- composite z-score [10]: -0.0508
